Screen size: about 370,000 compounds; about 1,100 (0.3%) were called active. This is one part of a sample in which actives are shown more often than they occur. A number with no mark means an inactive call. No stated cut-off is given here; in the data, active means inhibition above about 13%; inactive means the rest.
These compounds were tested against Methyl-CpG-binding domain protein 2 (Homo sapiens) (UniProt Q9UBB5) (assay: MBD2-DBD methyl-oligonucleotide interaction blockers – biochemical, TR-FRET, DNA-binding domain, human, primary screen (AID 686964)). Details: MBD2 binding to methylated oligonucleotide, at 4.4 µM, stronger effect = higher value.
Chain of Methyl-CpG-binding domain protein 2 (Homo sapiens) (Q9UBB5 whole entry, looked up, the tested form may be a part): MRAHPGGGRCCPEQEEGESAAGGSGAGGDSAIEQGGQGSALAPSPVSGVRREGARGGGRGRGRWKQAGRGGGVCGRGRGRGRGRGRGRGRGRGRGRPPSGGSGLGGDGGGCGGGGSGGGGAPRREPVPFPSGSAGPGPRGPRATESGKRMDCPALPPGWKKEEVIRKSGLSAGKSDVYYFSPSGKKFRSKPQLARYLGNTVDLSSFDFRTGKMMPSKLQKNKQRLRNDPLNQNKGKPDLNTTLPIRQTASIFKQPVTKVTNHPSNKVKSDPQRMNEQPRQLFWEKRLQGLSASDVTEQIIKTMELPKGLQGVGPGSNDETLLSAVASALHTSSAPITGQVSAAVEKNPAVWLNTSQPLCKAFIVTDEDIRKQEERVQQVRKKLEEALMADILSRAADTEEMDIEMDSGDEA

Going from `COCCn1c(CN2CCC(Cc3ccccc3)CC2)nc2c1c(=O)n(C)c(=O)n2C` to `CCCC1CCC2(CCCN2CCOC(=O)NCc2ccccc2)CC1` (stereo not drawn), the inhibition falls from 4.97% to 3.95%.

First: O=C(CCCCCN1C(=O)C2C3C=CC(C3)C2C1=O)Nc1ccccc1 (stereo not drawn)
Second: COc1ccc(OCCCC(=O)Nc2cccc(S(=O)(=O)N3CCCCCC3)c2)cc1
The inhibition of the first is lower: -6.87% for the first, -2.96% for the second.

Compared with `Cc1nc(S(=O)(=O)c2ccc(Br)cc2)nc2c1CCC2`, `Cc1c(C(=O)NCCN(C)C)oc2ccc(S(=O)(=O)N3CCCC3)cc12` is higher in inhibition: 1.36% for the first, 4.85% for the second.

Compared with `CO/N=C/CC(=O)c1ccc(OC)cc1`, `COc1ccc(C2NC(=O)N(C)C(C)=C2[N+](=O)[O-])cc1` (stereo not drawn) is higher in inhibition: -0.8% for the first, 0.13% for the second.

Going from `CCN1CCN(C(=O)N(Cc2ccc(Cl)cc2)S(=O)(=O)c2ccc(C)cc2)CC1` to `CC(C)CC(COCc1ccc(Cl)cc1)N1CCN(C(=O)c2ccc(C(F)(F)F)cc2)CCC1=O` (stereo not drawn), the inhibition rises from 2.19% to 4.33%.

Going from `N#Cc1ccccc1OC[C@@H](O)CN1CCC(C(O)(c2ccccc2)c2ccccc2)CC1` to `O=C(c1ccc(C(F)(F)F)cc1)N1CCC(=O)N([C@H](COCc2ccccc2)Cc2ccccc2)CC1`, the inhibition rises from 0.72% to 3%.

First: CCCCNC(=O)C[C@H]1C(=O)N(Cc2ccc(OC)cc2)C2=CCCC[C@@]21C(=O)OCC
Second: CCOC(=O)[C@]12CCCC=C1N(CCCOC)C(=O)[C@@H]2CC(=O)N1CCOCC1
The inhibition of the first is lower: -1.99% for the first, -0.28% for the second.

Compared with `CSc1nnc(-c2ccc(C(F)(F)F)cn2)o1`, `Cc1nn(-c2ncc(C(F)(F)F)cc2Cl)c(=O)n1-c1ccccc1` is higher in inhibition: 2.79% for the first, 3.32% for the second.

Compared with `Cc1ccccc1NC(=O)c1ccc(COc2ccc3c(C)cc(=O)oc3c2)cc1`, `COC(=O)c1ccc2nc(-c3ccccc3)c(Cc3ccc(OC)cc3C)n2c1` is higher in inhibition: 5.18% for the first, 10.6% for the second.

First: Cc1ccc(O)c(NC(=O)c2cc(-c3ccco3)on2)c1
Second: Cc1cc(C(=O)NN=C/C=C/c2ccco2)n[nH]1
The inhibition of the first is lower: -2.88% for the first, -1.33% for the second.

First: CCN(Cc1ccncc1)C(=O)c1cccc(S(=O)(=O)N2CCOCC2)c1
Second: CCOc1ccc(S(=O)(=O)N2CCC(C(=O)NCc3ccccn3)CC2)cc1Cl
The inhibition of the first is higher: 0.65% for the first, -0.81% for the second.

Compared with `Cc1cccc(CN2CCN(C3CN(Cc4cn(Cc5ccccc5F)nn4)S(=O)(=O)C3)CC2)c1` (stereo not drawn), `Cc1cccc(CN2CCN(C3CN(Cc4ccccc4)S(=O)(=O)C3)CC2)c1` (stereo not drawn) is lower in inhibition: 5.03% for the first, 1.18% for the second.

Compared with `CCOc1ccc(Oc2c(Cl)cnn(-c3ccc(C)cc3)c2=O)cc1`, `COc1ccc(-c2ccc(CCC(=O)O)n2-c2ccc(O)cc2)cc1` is lower in inhibition: 3.14% for the first, -0.88% for the second.

First: Cc1ccc(S(=O)(=O)Cn2nnnc2CN2CCN(Cc3ccc4c(c3)OCO4)CC2)cc1
Second: COc1ccc(Cn2cc(CN3[C@@H](CC(C)C)COc4cc(Br)ccc4S3(=O)=O)nn2)cc1
The inhibition of the first is lower: 0.18% for the first, 0.36% for the second.

Going from `CCOc1nc(OCC)nc(-n2cc(-c3ccccc3)nn2)n1` to `CCc1c(-c2ccc(F)cc2)ncn1Cc1cccc(-c2ccccc2)c1`, the inhibition rises from -0.3% to 1.61%.

First: COc1ccc(-c2ccc(CCC(=O)O)n2NC(=O)c2ccc(C(C)(C)C)cc2)cc1
Second: COC(=O)c1ccc2nc(-c3ccc(C)cc3)c(Cc3ccc(OC)cc3C)n2c1
The inhibition of the first is lower: -1.3% for the first, 7.16% for the second.

Going from `CCC12CN3CC(CC)(CN(C1)C31C(=O)N(C)c3ccc(C)cc31)C2=O` (stereo not drawn) to `Cc1ccc(CN2CCNC(=O)C2CC(=O)NCc2csc(C(C)C)n2)cc1` (stereo not drawn), the inhibition rises from -7.87% to 0.13%.

First: C[C@H](O)[C@@H]1CN2CCc3ccc(-c4ccc5c(c4)OCO5)cc3[C@@H]2C[C@@H]1N(C)C(=O)C1CCCCC1
Second: C[C@H](O)[C@@H]1C(=O)N2CCc3c([nH]c4c(-c5ccc6c(c5)OCO6)cccc34)[C@@H]2C[C@@H]1N(C)C(=O)c1ccco1
The inhibition of the first is higher: -1.38% for the first, -2.04% for the second.

Going from `Cc1ccc(-c2nc3c(Cl)cc(C(F)(F)F)cn3c2Cc2cccc(Cl)c2)cc1` to `Cc1ccc(Cn2cc(COC(=O)N(C)Cc3ccccc3)nn2)cc1`, the inhibition rises from -2.87% to 3.5%.

Going from `CC(C)(C)NC(=O)COC(=O)c1cc(Cl)ccc1[N+](=O)[O-]` to `CCOC(=O)C1CCN(C(=O)C(C)(C)NC(=O)Nc2ccccc2Cl)CC1`, the inhibition rises from -1.21% to 1.47%.

Compared with `COC(=O)C[C@H]1CC[C@H]2[C@H](COc3ccc(NC(=O)C4CC4)cc3C(=O)N2C)O1`, `O=C(Nc1c2c(nn1-c1ccccc1)CS(=O)(=O)C2)C1CCCC1` is higher in inhibition: -4.11% for the first, 2.43% for the second.

Going from `Cc1ccc(N(C(=O)c2snc(C(N)=O)c2N)C(C(=O)NCC2CCCO2)c2c[nH]c3ccccc23)cc1` (stereo not drawn) to `COc1ccccc1OCC(=O)Nc1c2c(nn1-c1ccc(F)cc1)CS(=O)(=O)C2`, the inhibition falls from 0.5% to -1.49%.

First: c1nc(COc2nsnc2N2CCOCC2)cs1
Second: CCOc1cc(-c2noc(CCC(=O)N3CCOCC3)n2)ccc1OC
The inhibition of the first is higher: -0.47% for the first, -5.56% for the second.

Going from `O=C(NCc1cccs1)C1CCN(S(=O)(=O)c2ccccc2[N+](=O)[O-])CC1` to `O=S(=O)(c1ccccc1)N1CCC(c2ccccc2)CC1`, the inhibition falls from 0.44% to 0.43%.

Going from `CCCn1c(SCC(=O)Nc2c(C)cccc2C)nnc1C(C)C` to `CCC(C)n1[nH]c(=O)c2c(C)cc(C)nc21` (stereo not drawn), the inhibition falls from 6.66% to -4.79%.

Compared with `C[C@@H]1ON(C)[C@H]2C[C@H]3c4cc(N5CCOCC5)ccc4CCN3C[C@@H]12`, `CN(C)Cc1cn(-c2ccc(-c3noc4c3C(=O)N(CC(=O)N3CCOCC3)CC4)cc2)nn1` is higher in inhibition: -5.34% for the first, -2.86% for the second.

Going from `COC(=O)CNc1nc(Cl)nc(N2CCC(C)CC2)n1` to `C/C=C/c1ccc(OCCCCN2CCC(C)CC2)c(OC)c1`, the inhibition falls from 2.21% to -2.18%.

Compared with `Fc1ccc2nc(COCc3nc4ccc(F)cc4[nH]3)[nH]c2c1`, `O=c1[nH]cnc2c1c(-c1ccccc1)cn2-c1ccc(F)cc1` is higher in inhibition: -0.41% for the first, 4.57% for the second.

First: CCC(=O)Nc1cccc(C2=NOC3(C2)C[C@@H](C(N)=O)N(C(=O)c2cc([N+](=O)[O-])cc([N+](=O)[O-])c2C)C3)c1 (stereo partly drawn)
Second: O=C1/C(=C\c2ccc([N+](=O)[O-])cc2)CS(=O)(=O)C/C1=C/c1ccc([N+](=O)[O-])cc1
The inhibition of the first is higher: -0.08% for the first, -5.61% for the second.

Compared with `O=C(CNS(=O)(=O)c1ccccc1F)N1CCN(c2ccccn2)CC1`, `COc1ccnc(NC(=S)N2CCN(c3ncc(C(F)(F)F)cc3Cl)CC2)c1` is higher in inhibition: -1.19% for the first, 6.09% for the second.

First: Cc1ccc(OCc2nnc(SC/C=C/c3ccccc3)n2Cc2ccco2)cc1
Second: C[C@H]1[C@H](c2ccccc2)Oc2cc(Br)ccc2S(=O)(=O)N1Cc1cccc(F)c1
The inhibition of the first is lower: -3.87% for the first, 8.37% for the second.

Compared with `C=CCN1C(=O)[C@@H](CC(=O)N2CCN(C(=O)OCC)CC2)[C@]2(C(=O)OCC)CCCCC/C=C/12`, `CS(=O)(=O)N(C(=O)NC(=O)NC1CCS(=O)(=O)C1)C1CCCCC1` (stereo not drawn) is lower in inhibition: 4.9% for the first, 0.13% for the second.

Going from `COc1ccc(-c2noc(CCCC(=O)NC3CCCC3)n2)cc1OC` to `COC(=O)[C@]12C[C@H](CC(=O)NCc3ccc(OC)c(OC)c3)C(=O)N(Cc3ccccc3)C1=C[C@H](C(C)C)O[C@@H]2C1CC1`, the inhibition falls from -2.51% to -2.93%.

Compared with `O=S(=O)(NCC1CCCO1)c1cnc(Cl)c(Cl)c1` (stereo not drawn), `O=C1NC(=O)C(c2ccc(Cl)cc2)N1` (stereo not drawn) is lower in inhibition: 4.2% for the first, 0.89% for the second.

First: c1coc(CCNc2ncnc3ccc(-c4ccc5c(c4)OCO5)cc23)c1
Second: CN(C)CCNC(=O)Cc1ccc([N+](=O)[O-])cc1
The inhibition of the first is lower: -2.55% for the first, -0.79% for the second.

For `CC(C)c1nc(CNC(=O)CC2C(=O)NCCN2Cc2ccoc2)cs1` (stereo not drawn), the inhibition was -4.85%.

In the case of `CO/N=C(/CS(=O)(=O)c1ccc(Br)cc1)c1ccc(OC)cc1`, the inhibition is reported as 14% (active).
`Cc1ccc(C)c(NC(=O)c2ccc(OC(=O)c3ccco3)cc2)c1` was tested, and the inhibition was 19.6% (active).
With `Cc1cccc(CN2CCN(C3CN(Cc4cn(Cc5cc(C)cc(C)c5)nn4)S(=O)(=O)C3)CC2)c1` (stereo not drawn) the inhibition was 17.4% (active).
`CCOC(=O)c1ccc(-n2c(CCC(=O)O)ccc2-c2ccccc2)cc1` was tested, and the inhibition was 14.6% (active).
For `Cc1ccc(-c2ccnc3nc(Sc4ncc(C(F)(F)F)cc4Cl)nn23)cc1`, the inhibition was 14.8% (active).
In the case of `C=CCn1c(=S)[nH]c2scc(-c3ccco3)c2c1=O`, the inhibition is reported as 21.2% (active).
With `COc1ccc(COC[C@H](CC(C)C)N2CCN(C(=O)c3cccc(C(F)(F)F)c3)CCC2=O)cc1` the inhibition was 13.4% (active).
For `Cc1c(CC(=O)N2CCN(C(=O)C3COc4ccccc4O3)CC2)c(=O)oc2c(O)c(O)ccc12` (stereo not drawn), the inhibition was 13.6% (active).
With `COc1ccc(-n2cc(-c3ccccc3)c3c(=S)nc[nH]c32)cc1` the inhibition was 14% (active).
With `COC(=O)c1ccc2nc(-c3cccc(Br)c3)c(Cc3ccc(OC)cc3C)n2c1` the inhibition was 14.9% (active).
`Brc1ccc(-c2n(-c3ccccn3)c3ccccc3[n+]2-c2ccccn2)cc1` was tested, and the inhibition was 27.6% (active).
In the case of `CCOc1cc(-c2noc(CCCC(=O)NC3CCCCC3)n2)ccc1OC`, the inhibition is reported as 20.2% (active).
In the case of `O=C(CC1CCCCC1)Nc1c2c(nn1-c1ccc(F)cc1)CS(=O)(=O)C2`, the inhibition is reported as 15.6% (active).
For `CC(C)Oc1ccc(C2NC(=O)NC2=O)cc1` (stereo not drawn), the inhibition was 15.2% (active).
In the case of `CC(C)c1nc(CNC(=O)CC2C(=O)NCCN2Cc2cccc(F)c2F)cs1` (stereo not drawn), the inhibition is reported as 24.3% (active).
With `CN(C)CCNC(=O)c1ccc(Cl)c2cc3ccccc3nc12` the inhibition was 51.2% (active).
With `CCOc1ccc(S(=O)(=O)N2CCC(c3ccccc3)CC2)cc1C(=O)O` the inhibition was 22.6% (active).

From PubChem BioAssay AID686964 (The Scripps Research Institute Molecular Screening Center, 2013)
